Molecules are shown by their SMILES. The whole screen tested about 6,200 compounds, of which about 2,900 (47%) were called active. No stated cut-off is given here; in the data, active means inhibition above about 50%; inactive means the rest. The set was probably picked from earlier hits. This is one part of the list.

One may read the inhibition as the drop in the measured response relative to a control, in per cent.

A short description of this experiment: Mycobacterium tuberculosis growth inhibition, primary screen (AID 1259343). As to conditions: inhibition: at 10 µM, stronger effect = higher value; outcome: 10 uM.
For `CCc1ccc(NC(=O)COC(=O)c2cc(C(C)=O)n3ccccc23)cc1`, the inhibition is 65% (active).
Take `O=C(NCCO)c1ccc(OCc2ccc(Cl)s2)cc1`: the inhibition was -5.18% (inactive).
For `O=C(CSc1ncnc2sc3c(c12)CCCC3)N1CCOCC1` the value was 102% (active); for `S=C(NN=C1CC2CC=CC12)NC1CCCCC1` (stereo not given), 1.05% (inactive).
For `CC(=O)Nc1cccc2c1NCCC2` the value was -0.59% (inactive); for `COc1ccc2cc(C(=O)C3CCCN(C(=O)CCC(=O)c4ccc(F)cc4)C3)ccc2c1` (stereo not given), 87.2% (active); for `CCCc1cc(NCC2CCCO2)n2nc(C)c(-c3ccccc3)c2n1` (stereo not given), 39.6% (inactive).
In the case of `O=C(NCCc1ccc(F)cc1)c1ccc(-c2ccc3c(c2)OCO3)s1`, the inhibition is 66.8% (active).
For the compound `CCN1CCc2c(sc(NC(C)=O)c2-c2nc3ccccc3s2)C1`, the inhibition is 79.4% (active).
For `Cc1ccc(CN(C)C(=O)c2cc(Br)c[nH]2)o1` the value was 44.1% (inactive).
Turning to `NC(=NS(=O)(=O)c1ccc(Cl)cc1)c1ccc(Cl)cc1`, the inhibition is 15.6% (inactive).
For `Brc1ccc2nc(NCc3ccccn3)nc(-c3ccccc3)c2c1` the value was 1.6% (inactive).
For `C=CC[C@@H]1CC=C[C@@H](C)N1C(=O)c1cc(COc2ccc3sc(C)nc3c2)on1` the value was -45.8% (inactive); for `O=C(c1ccc(Oc2ccccc2)cc1)C1CCCN(C(=O)c2cnsn2)C1` (stereo not given), 64.4% (active); for `O=C(O)c1cnc(/C=C/c2cc(Cl)c3c(c2)OCCCO3)s1`, 85.9% (active).
As to `C(=NNc1nc2ccccc2[nH]1)c1c(-c2ccccc2)[nH]c2ccccc12`, the inhibition was 28.8% (inactive).
For `FC(F)(F)c1cc(-c2ccc(Cl)cc2)nc(-n2cccn2)n1` the value was 61.6% (active); for `CN(Cc1ccco1)C(=O)NCCc1cccc(Cl)c1`, 49.7% (inactive).
For `CN1N=C(c2ccc(F)c(F)c2)CSC1=NCc1ccccc1` the value was 18.9% (inactive); for `O=S(=O)(Nc1cccc(C2OCC(COc3ccc(Cl)cc3)O2)c1)c1ccccc1` (stereo not given), -0.13% (inactive); for `Nc1ccc2oc(=O)ccc2c1`, 77.1% (active).
To `CN(CCOc1ccccc1)C(=O)c1cc(Br)c[nH]1` belongs 101% (active); to `O=C(CSc1nnc(CCn2ccc(=O)[nH]c2=O)o1)N1CCc2ccccc2C1`, 4.33% (inactive).
For `O=C1Nc2ccc(Br)cc2C12Nc1ccccc1S2` (stereo not given), the inhibition was 5.83% (inactive).
To `CC(C)(C)c1csc(NC(=O)C23CC4CC(CC(C4)C2)C3)n1` belongs 61.1% (active).
